Test results: PubChem BioAssay AID1578 (Sanford-Burnham Center for Chemical Genomics, 2009)
In all, about 290,000 compounds went through this assay and about 3,000 (1%) were called active. No stated cut-off is given here; in the data, active means inhibition mostly above about 36% (no sharp cut-off); inactive means mostly below about 34%. Many of the other results were omitted from the sample, so actives are more common in it than they were.

Test: inhibition of NOD1-driven NF-kB reporter – cell-based, luminescence, uHTS, primary screen (AID 1578);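 further: HEK-293T reporter cells stimulated with the NOD1 agonist gamma-tri-DAP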
Settings: NOD1-driven NF-kB luciferase reporter cells, at 4 µM, active compounds read high

Compound	inhibition
Cc1cc(NC(=O)CN(C)CCOc2ccccc2)ccc1Br	7.6% (inactive)
CCOC(=O)C(=Cc1ccc(F)cc1)C(=O)OCC	31.2% (inactive)
CC(C)(C)OC(=O)N/N=C/c1cccn1-c1ccc([N+](=O)[O-])cc1	-6.6% (inactive)
CC(Sc1cccc[n+]1[O-])C(=O)Nc1ccc([N+](=O)[O-])cc1Cl (stereo not given)	-22.4% (inactive)
CC(C)(C)NC(=O)CN(Cc1ccc2c(c1)OCO2)C(=O)CNC(=O)c1cccs1	-12.6% (inactive)
CCOC(=O)c1cnn(-c2ccccc2)c1-n1cccc1C(=O)C(=O)N(C)C	-12.4% (inactive)
Cc1ccc(NC(=O)c2cncc(Br)c2)nc1	-55.8% (inactive)
Cc1[nH]nc(Nc2ccccc2)c1[N+](=O)[O-]	75.5% (active)
COc1ccc(OCCC(=O)N2CCOCC2)cc1	-24% (inactive)
O=c1c2c(nc3cc(-c4ccc(F)cc4)[nH]n13)CCC2	62.6% (active)
Cc1ccc(S(=O)(=O)N2CCN(C(=O)c3sccc3-c3ccccc3)CC2)cc1	-24.8% (inactive)
COc1ccc(NC(=O)NC2(C(=O)N3CCCCCC3)CCCCC2)cc1	-9.8% (inactive)
O=C(Nc1ccccc1Br)c1ccccc1-c1ccccc1	-10.7% (inactive)
COc1cc(CNCc2ccc(OC)cc2OC)cc(OC)c1	79.5% (active)
COc1ccc(CN2CCN(c3cccc(C)c3C)CC2)cc1OC	21.4% (inactive)
Cc1ccc(CS(=O)(=O)CCC(=O)NCCN2CCCC2)cc1	-7.3% (inactive)
CNCCCC1Sc2ccccc2Oc2ccccc21 (stereo not given)	-31.7% (inactive)
COc1ccc(-c2cn[nH]c2-c2ccc(OCc3ccc([N+](=O)[O-])cc3)cc2O)cc1OC	34.4% (inactive)
COc1ccc(C(=O)NNC(=O)Nc2ccc(C)cc2)cc1	-1.6% (inactive)
COc1cccc(=O)c2c(C)n(-c3ccc(C(=O)O)cc3)c(C)c12	58.9% (active)
O=C(CCc1nc2ccccc2c(=O)[nH]1)Nc1ccc(F)cc1	-23.2% (inactive)
Cc1ccc(S(=O)(=O)N/N=C/c2ccccc2O)cc1	-2.2% (inactive)
O=C(Nc1ccon1)c1ccc(S(=O)(=O)N2CCOCC2)cc1	-5.1% (inactive)

Compound	inhibition
CN1C(=S)SC(/[N+]([O-])=C/c2ccc(Cl)cc2)C1(C)C (stereo not given)	12% (inactive)
CCOC(=O)C1CCN(C(=O)CCc2ccc(S(=O)(=O)NC(C)C)cc2)CC1	-6.7% (inactive)
CC(/C=C/c1ccccc1)=N/NC(=O)CNC(=O)c1ccc2c(c1)OCO2	5.3% (inactive)
CCc1cccc2c(C(=O)COC(=O)c3ccc(O)cc3)c[nH]c12	-17.9% (inactive)
C/C(CC(=O)NCc1ccc(Cl)cc1)=N\NC(=O)Cc1ccccc1	-22.7% (inactive)
CCC(C(=O)NC(C)c1ccccc1)C(=O)NC(C)c1ccccc1 (stereo not given)	-9.8% (inactive)
COc1ccccc1-c1cc(C(=O)N/N=C/c2sccc2C)c2ccccc2n1	-11.4% (inactive)
COc1ccc(NS(=O)(=O)c2cc(NC(=O)CC(=O)c3ccc([N+](=O)[O-])cc3)ccc2C)cc1	54.7% (active)
CCOC(=O)C1CCCN(C(=O)COc2ccccc2F)C1 (stereo not given)	-25.1% (inactive)
Cc1cc(=O)[nH]c(N/N=C/c2cn(CCC#N)nc2-c2ccccc2)n1	-41.6% (inactive)
COc1cccc2sc(Nc3nnc(-c4cccs4)o3)nc12	84.7% (active)
Cc1ccccc1NC(=O)CSc1nc(N)c2c3c(sc2n1)CSC(C)(C)C3	-19.5% (inactive)
O=C(O)/C=C\C(=O)NNC(=O)c1cc(-c2ccccc2)n[nH]1	-10% (inactive)
O=C(CSc1nc2scc(-c3ccccc3)c2c(=O)[nH]1)NC1CCCCC1	67.6% (active)
CCOc1ccc(CCNC(=O)c2cc3sccc3n2C)cc1OCC	26.3% (inactive)
CCN(C(=O)CSc1nc2cc(C(=O)OC)ccc2c(=O)n1Cc1ccco1)c1cccc(C)c1	74% (active)
Cc1occc1C(=O)Nc1ccc2ccccc2c1	-121% (inactive)
CCCNC(=O)c1cc(S(=O)(=O)N2CCc3ccccc32)cn1C	30.1% (inactive)
COc1ccc(N=CC2=C(O)c3ccccc3C2=O)c(OC)c1	72% (active)
CCc1c(C)nc(Nc2nc(C)c3cc(OC)ccc3n2)[nH]c1=O	-42.8% (inactive)
CCn1c(CNC(=O)Cc2ccc(OC)cc2)nnc1SCC(=O)Nc1nccs1	-10.4% (inactive)
O=c1c2c3c(sc2nc2n1CCC2)CCCCC3	-41% (inactive)
